# Results published in PubChem BioAssay AID1835 (Johns Hopkins Ion Channel Center, 2009).
# Hit rate of the full screen: of about 2,400 compounds, about 750 (31%) were called active. Some of the results follow. A number with no mark means an inactive call.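 The calls were made as follows: active = median signal gain over dofetilide-blocked control wells reaching their mean plus 3 SD, so readout 1 at least 0; inactive = the rest.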
# Target: Voltage-gated inwardly rectifying potassium channel KCNH2 (Homo sapiens) (UniProt Q12809)
# Test: modulators restoring hERG flux under dofetilide – cell-based, thallium flux, duplicate retest, dofetilide IC70, confirmation (AID 1835)
# Conditions: hERG cell line, FluxOR thallium flux, dofetilide-blocked; at 10 µM; hits give high values
# Voltage-gated inwardly rectifying potassium channel KCNH2 (Homo sapiens), sequence (Q12809 whole entry, looked up): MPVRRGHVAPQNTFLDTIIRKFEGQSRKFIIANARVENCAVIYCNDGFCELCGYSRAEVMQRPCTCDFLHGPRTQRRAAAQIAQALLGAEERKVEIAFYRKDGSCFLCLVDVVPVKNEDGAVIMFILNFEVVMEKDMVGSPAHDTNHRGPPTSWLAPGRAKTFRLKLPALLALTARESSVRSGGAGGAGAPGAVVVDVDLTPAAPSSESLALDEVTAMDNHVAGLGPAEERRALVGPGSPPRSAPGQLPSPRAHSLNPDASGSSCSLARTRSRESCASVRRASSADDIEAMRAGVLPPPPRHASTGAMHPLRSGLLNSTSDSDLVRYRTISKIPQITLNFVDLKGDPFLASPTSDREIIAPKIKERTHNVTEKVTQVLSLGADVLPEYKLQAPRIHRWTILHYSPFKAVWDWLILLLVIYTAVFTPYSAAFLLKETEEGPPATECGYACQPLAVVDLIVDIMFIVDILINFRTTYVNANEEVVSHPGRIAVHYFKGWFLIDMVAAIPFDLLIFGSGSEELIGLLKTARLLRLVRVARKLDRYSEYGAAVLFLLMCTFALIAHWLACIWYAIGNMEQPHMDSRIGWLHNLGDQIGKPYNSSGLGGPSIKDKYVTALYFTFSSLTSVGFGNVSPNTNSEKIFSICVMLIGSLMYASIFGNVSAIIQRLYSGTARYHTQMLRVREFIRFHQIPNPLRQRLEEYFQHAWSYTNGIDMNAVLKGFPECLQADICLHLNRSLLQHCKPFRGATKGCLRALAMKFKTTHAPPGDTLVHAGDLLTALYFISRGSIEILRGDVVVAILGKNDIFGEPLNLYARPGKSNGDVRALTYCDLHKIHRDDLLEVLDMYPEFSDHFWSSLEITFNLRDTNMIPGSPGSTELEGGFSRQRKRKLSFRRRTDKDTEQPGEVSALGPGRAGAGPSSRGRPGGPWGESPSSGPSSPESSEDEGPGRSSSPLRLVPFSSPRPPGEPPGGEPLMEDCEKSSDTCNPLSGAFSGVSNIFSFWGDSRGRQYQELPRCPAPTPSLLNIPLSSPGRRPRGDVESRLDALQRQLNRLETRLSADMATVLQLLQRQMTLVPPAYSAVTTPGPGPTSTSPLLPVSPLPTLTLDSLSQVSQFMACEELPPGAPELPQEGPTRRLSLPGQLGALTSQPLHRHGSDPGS
row,SMILES,"activity increase over dofetilide control, less the hit threshold"
1,COc1ccc(NC(=S)Nc2ccccn2)cc1,-11%
2,COc1cccc(C(=O)NNC(=O)C(=O)Nc2cccc(Cl)c2C)c1,50% (active)
3,COCCCNC(=O)CCc1nnc(Cc2ccc(-c3ccccc3)cc2)o1,-16%
4,Cc1nnc(NC(=O)CN2CCN(Cc3ccc(F)cc3Cl)CC2)s1,-17%
5,S=C(N/N=C/c1ccc(Cl)cc1)N1CCOCC1,-47%
6,Cc1cc(C)cc(N(C(=O)c2cc3ccccc3oc2=O)C2C=CS(=O)(=O)C2)c1 (centres undefined),-13%
7,COC(=O)Oc1ccc(/C=C/C(=O)OC(C)C)cc1OC(=O)OC,2% (active)
8,COc1ccc(-c2nn(-c3ccccc3)cc2C(=O)Nc2cccc(C(=O)O)c2)cc1[N+](=O)[O-],-27%
9,COc1cccc(/C=N/NC(=O)CSc2ccccc2C)c1O,-5%
10,Cc1ccc(-c2n[nH]c(=S)nc2-c2ccc(C)cc2)cc1,13% (active)
11,O=C(O)Cc1ccc(NC(=O)C2CC=CCC2C(=O)O)cc1 (centres undefined),-14%
12,O=[N+]([O-])c1ccc(Nc2ccccc2F)nc1,-3%
13,O=C1CCN(S(=O)(=O)c2ccc(Cl)cc2)CCN1,-25%
14,O=C(NC(=S)Nc1nc2ccccc2s1)c1ccco1,-3%
15,O=C(NC(=S)Nc1ccccc1N1CCCCC1)c1cccs1,11% (active)
16,O=C(Cn1cnc2ccccc21)c1ccccc1,-5%
17,O=C(OCC(=O)N1CCOCC1)c1ccc(Cl)cc1[N+](=O)[O-],-13%
18,OCCN1CCN(c2ncnc3c2sc2nc(N4CCOCC4)c4c(c23)CCC4)CC1,-27%
19,Cc1ccc(NC(=O)CCc2nc3sc4c(c3c(=O)[nH]2)CCCC4)c(Br)c1,-17%
20,O=c1c2c3c(sc2[nH]c(=S)n1Cc1ccco1)CCC3,18% (active)
21,C=CCNC(=O)c1onc(CSc2ccc(OC)cc2)c1C(=O)O,-11%
22,CC(C)(C)NC(=O)C(=O)NNC(=O)c1ccc(C(C)(C)C)cc1,38% (active)

row,SMILES,"activity increase over dofetilide control, less the hit threshold"
1,O=C1CCCN1C(=O)COc1ccccc1[N+](=O)[O-],-13%
2,COc1ccc(C(=O)CSc2nnc3ccc(-c4ccccn4)nn23)cc1,-11%
3,CCn1c(SCC(N)=O)nc2sc3c(c2c1=O)CCCC3,3% (active)
4,C/C(=N\Nc1nc2ccccc2s1)c1cccs1,-8%
5,Cc1ccc(/C=C2/C(=N)N3N=C(CC(=O)N4CCCC4)SC3=NC2=O)cc1,-2%
6,CC1=NNC(=O)C1CC(=O)N/N=C/C=C/c1ccccc1 (centres undefined),-18%
7,COc1ccc(CCNC(=O)CC(NS(=O)(=O)c2ccc(NC(C)=O)cc2)C(C)C)cc1OC (centres undefined),-8%
8,COCCN(C(=O)CSc1nnc(C)n1Cc1ccccc1)c1c(N)n(CC(C)C)c(=O)[nH]c1=O,1% (active)
9,O=C(N/N=C/C(Cl)=C/c1ccc([N+](=O)[O-])cc1)C(=O)Nc1ccc(C(=O)O)cc1,-13%
10,Cc1ccccc1NC(=O)CSc1ccsc1[N+](=O)[O-],-6%
11,Cc1csc2ncc(C(=O)N3c4ccccc4CC3C)c(=O)n12 (centres undefined),-2%
12,COc1ccc(-c2ccc(/C=N/NC(=O)c3cccnc3)o2)c([N+](=O)[O-])c1,1% (active)
13,COc1ccccc1C(=O)NNC(=O)C(=O)NC1CCCCC1,49% (active)
14,Nc1nnc(SCC(=O)OCc2ccc(F)cc2)s1,-27%
15,O=C(NC(=S)Nc1nc2c(s1)CCCC2)c1ccc(C(=O)c2ccccc2)cc1,-3%
16,CCn1c(=S)[nH]c2sc3c(c2c1=O)CCCC3,27% (active)
17,O=C(NC1CCN(c2ncccn2)CC1)c1c(F)cccc1F,-2%
18,CCc1ccc(/C=C/C(=O)C2C(=O)c3ccccc3C2=O)cc1,49% (active)
19,COc1ccc(-c2cc(C(=O)N3CCCC3)no2)cc1,-4%
20,C=CCn1c(O)c(N=NC(=S)Nc2ccc(OC)c(Cl)c2)c2ccccc21,7% (active)
21,CC(NC(=O)CCCn1cc([N+](=O)[O-])cn1)c1ccccc1 (centres undefined),-14%
22,N=C1S/C(=C\c2ccco2)C(=O)N1c1nccs1,-24%

row,SMILES,"activity increase over dofetilide control, less the hit threshold"
1,Cc1ccc(/C=C/C(=O)c2ccccc(=O)c2O)c(C)c1,22% (active)
2,Cc1ccccc1NC(=O)CC1S/C(=N/c2nccs2)N(C)C1=O (centres undefined),0%
3,COc1ccc(NC(=O)C(=O)NNC(=O)COc2ccc(OC)cc2)cc1,-12%
4,CCC(=O)Nc1cc(=O)[nH]c2ncnn12,-24%
5,CCCn1c(=S)[nH]c2sc3c(c2c1=O)CCCC3,76% (active)
6,Cc1nnc(SCC2=C(C(=O)O)N3C(=O)C(NC(=O)Cn4nc(C(F)F)cc4C)C3SC2)s1 (centres undefined),-5%
7,COC(=O)n1c(=S)oc2cc(Cl)ccc21,-13%
8,CC1=NN(C(=O)c2ccccc2Br)C(O)(c2ccc(Cl)cc2)C1 (centres undefined),-15%
9,COc1ccc(COC(=O)C2CCN(S(=O)(=O)c3cccs3)CC2)cc1,-27%
10,CCC(C)(C(=O)NC1CCCC1)N(C(=O)c1ccccn1)c1ccccc1 (centres undefined),-17%
11,O=C(/C=C/c1ccccc1Cl)c1ccccc(=O)c1O,13% (active)
12,CC(NC(=O)NC1CCCCC1)c1ccccc1 (centres undefined),9% (active)
13,Cc1ccc2nc(-c3ccccn3)cc(C(=O)NC3CCN(C)CC3)c2c1,-19%
14,O=C1CSC(=S)N1/N=C/c1cc(Br)ccc1O,7% (active)
15,CCOc1ccc(Nc2ccc([N+](=O)[O-])c3nonc23)cc1,-6%
16,O=C(CSc1nnc(SCc2ccccc2)s1)N/N=C/c1ccc(Cl)cc1Cl,-6%
17,Cc1onc(C(=O)N2CCC(C(N)=O)CC2)c1-c1ccccc1Cl,-17%
18,O=C(NC(=S)Nc1ccccc1)c1cccs1,12% (active)
19,COc1ccccc1NC(=S)NC(=O)c1ccc(-c2ccc(Cl)cc2)o1,8% (active)
20,N#CCCN(Cc1ccccc1)C(=S)NC(=O)c1ccccc1,-3%
